Assay outcomes: PubChem BioAssay, National Center for Advancing Translational Sciences (NCATS)
In the library only some 9.5% were active in any assay of this set; here they are far more common.
Pf growth 48h – P. falciparum growth inhibition at 48 hours (one generation); P. falciparum luciferase growth in erythrocytes, 48 h; Potency, µM (series often up to 28.7 µM), without a hit: top-dose activity change, negative = inhibition, actives largely listed as inhibitors; 310,000 tested, 5.9% active; active = well fitted inhibition curve with a large enough effect; inconclusive = small, poorly fitted or top-dose-only effect, or another doubt; inactive = no such curve, though single readings can be large or run the other way; note: % is set by controls: 0 for no effect and ±100 for the full control effect
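In quantitative HTS format, infected erythrocytes bearing luciferase-reporter parasites were treated for a single generation at 37 C. Luminescence after adding detection reagent served as the growth measure.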
Pf growth 96h – P. falciparum growth inhibition at 96 hours; P. falciparum luciferase reporter growth, 96 h; Potency, µM (doses to about 28.7 µM), without a hit: at the highest dose activity change, negative = inhibition, most hits filed as inhibitors; 320,000 tested, 6.9% active; active = well fitted inhibition curve with a large enough effect; inconclusive = small, poorly fitted or top-dose-only effect, or another doubt; inactive = no such curve, though single readings can be large or run the other way; note: % is set by controls: 0 for no effect and ±100 for the full control effect
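Cell-based qHTS: luciferase-tagged P. falciparum in erythrocytes (2% hematocrit, 0.05% parasitemia final) incubated with compounds for 96 hours, 37 C, 5% CO2; luciferase detection reagent then added and luminescence measured.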
RE007 growth inh – less growth of the S. pombe RE007 Vpr strain | S. pombe RE007 Vpr strain, BacTiter-Glo ATP luminescence, 24 h | Potency, µM (series often up to 92.2 µM), for the others: at the top dose activity change, negative = less growth, hits mostly inhibitors | 360,000 tested, 0.21% active | AID 651644; active = well fitted falling curve with a large enough effect; inconclusive = small, poorly fitted or top-dose-only effect; inactive = no such curve, though single readings can be large or run the other way; note: % is set by controls: 0 for no effect and ±100 for the full control effect; nearly all actives have a fitted effect of over 50% in size
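Fission yeast RE007 carrying one integrated HIV-1 vpr copy, seeded at OD 0.01 in PMG+AL medium with 23 nL pinned compound. Grown 24 h at 30 degrees; viability read by BacTiter-Glo luminescence after 5 min.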
SARS PLP yeast – blocks SARS-CoV papain-like protease in a yeast assay | 330,000 tested, 0.19% active | S. cerevisiae expressing SARS-CoV PLpro, growth rescue | Potency, µM (doses to about 32.9 µM), for inactives: at the top dose activity, positive = growth rescue, usual class: activators; note: 0% is about no effect; nearly all actives have a fitted effect of over 55% in size
NS1 function inh – influenza NS1 inhibition; 270,000 tested, 0.4% active; Potency, µM (titrated, usually from 46.1 µM), inactives show at the top dose activity, positive = more growth; AID 2326; note: actives are rising curves; nearly all actives have a fitted effect of over 50% in size
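S. cerevisiae expressing influenza A NS1, grown in glucose, washed, then diluted 1:100 into pH 6.0 -URA galactose medium with 23 nl compound. Growth recovery read as OD600; NS1-free strain serves as control.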
* = called active by the depositor; [ ] = another dose, or the depositor's remark. Unless noted, calls come from the whole dose curve. Potency is the fitted concentration of half-maximal effect.

What do the screens show for `Cc1onc(-c2c(F)cccc2Cl)c1C(=O)Nc1ccccc1N1CCOCC1`?
Pf growth 48h: 1.85µM*; Pf growth 96h: 2.62µM*; RE007 growth inh: -13.6%; SARS PLP yeast: -0.6%; NS1 function inh: 2.2%

Results for O=C1c2oc3ccc(F)cc3c(=O)c2C(c2ccc(F)cc2)N1CCCN1CCOCC1 (configuration not stated) ?
RE007 growth inh: -4.8%

Results for Cc1ccc(C(=O)C(NC(=O)c2ccco2)Nc2sc3c(c2C(N)=O)CCCC3)cc1 (configuration not stated) ?
Pf growth 48h: inconclusive; Pf growth 96h: 28.4%; SARS PLP yeast: 0.9%; NS1 function inh: 6.7%

Results for O=[N+]([O-])c1ccc(C2Oc3ccccc3C3CC(c4ccccc4)=NN32)s1 (configuration not stated) ?
Pf growth 48h: 0.0%; Pf growth 96h: inconclusive; SARS PLP yeast: -94.2%; NS1 function inh: -31.1%

How did Cc1ncoc1C(=O)N1CCCC(C(=O)c2ccc(-c3ccccc3)cc2)C1 (configuration not stated) do in these assays?
Pf growth 48h: 12.1%; Pf growth 96h: -1.5%; RE007 growth inh: 8.0%; SARS PLP yeast: -6.1%; NS1 function inh: -43.1%

Results for COc1ccc(S(=O)(=O)N2CCCCCC2)cc1C(=O)OCC(=O)NC(C)(C)C ?
Pf growth 48h: -6.7%; Pf growth 96h: 3.6%; RE007 growth inh: -14.1%; SARS PLP yeast: 1.2%

How did CN(C(=O)CSc1nc2scc(-c3ccccc3)c2c(=O)[nH]1)c1ccccc1 do in these assays?
RE007 growth inh: 3.7%; SARS PLP yeast: -4.8%

How did Cc1ccc(S(=O)(=O)Nc2ccccc2N=Cc2ccc([N+](=O)[O-])cc2[N+](=O)[O-])cc1 do in these assays?
RE007 growth inh: -11.3%

Results for CCCC(c1nnnn1Cc1ccc(OC)cc1)N1CCN(c2ccccc2OC)CC1 (configuration not stated) ?
Pf growth 48h: 10.4µM*; RE007 growth inh: -12.0%; SARS PLP yeast: -1.6%; NS1 function inh: -49.6%

How did Cc1ccc(S(=O)(=O)N2[C@@H](c3cccc(Cl)c3)C(C(=O)O)=CC[C@H]2c2ccc3c(c2)OCO3)cc1 do in these assays?
Pf growth 48h: 9.28µM*; Pf growth 96h: inconclusive; RE007 growth inh: -5.6%; SARS PLP yeast: 0.3%

Results for CCN(CC)S(=O)(=O)c1ccc(Cl)c(NC(=O)COC(=O)c2ccc(O)cc2)c1 ?
Pf growth 48h: inconclusive; Pf growth 96h: 4.65µM*; RE007 growth inh: 14.7%; SARS PLP yeast: 1.1%

What do the screens show for `COCC(C)n1c(SCC(=O)NC(=O)NCc2ccccc2)nc2ccccc2c1=O` (configuration not stated)?
RE007 growth inh: -8.9%; SARS PLP yeast: 1.4%

Results for CC1CN(S(=O)(=O)c2ccc(C(=O)N3CCc4ccccc43)cc2)CC(C)O1 (configuration not stated) ?
Pf growth 48h: -20.1%; Pf growth 96h: -23.9%; RE007 growth inh: -2.6%; SARS PLP yeast: 3.5%

Results for CCC(C)Sc1nnc(Cc2cc(=O)[nH]c(=O)[nH]2)n1-c1ccc(OC)cc1 (configuration not stated) ?
Pf growth 96h: -6.4%; RE007 growth inh: 6.3%; SARS PLP yeast: -1.3%; NS1 function inh: 3.6%

What do the screens show for `COc1cc(/C=C/C(=O)OCC(=O)NCCc2ccc(S(N)(=O)=O)cc2)ccc1OCC#N`?
Pf growth 48h: -22.5%; Pf growth 96h: -33.0%; RE007 growth inh: -16.1%; SARS PLP yeast: -0.9%

How did O=C(NCC(c1ccco1)N1CCCCC1)c1cccc(S(=O)(=O)Nc2ccc(F)cc2)c1 (configuration not stated) do in these assays?
Pf growth 48h: 10.4µM*; Pf growth 96h: inconclusive; RE007 growth inh: 0.6%; SARS PLP yeast: -0.7%

How did O=C(Nc1ccccc1N1CCCCC1)c1cc(S(=O)(=O)N2CCOCC2)ccc1F do in these assays?
Pf growth 48h: 10.4µM*; Pf growth 96h: 0.0%; RE007 growth inh: -20.2%; SARS PLP yeast: 1.1%

Results for Cc1cc(C)c(NC(=O)C2CCN(S(C)(=O)=O)CC2)c(C)c1 ?
RE007 growth inh: -19.1%

How did CN(Cc1ccccc1)C1(CNC(=O)CCC(F)(F)F)Cc2ccccc2C1 do in these assays?
Pf growth 48h: 27.9%; Pf growth 96h: 14.7µM*; RE007 growth inh: -10.8%; SARS PLP yeast: 8.1%; NS1 function inh: 13.2%

What do the screens show for `Cc1ccccc1CC(=O)NCCN1CCCCC1`?
Pf growth 48h: 14.1%; Pf growth 96h: -9.0%; RE007 growth inh: 1.4%; SARS PLP yeast: 4.6%; NS1 function inh: 1.8%

What do the screens show for `O=C(Nc1ncc(S(=O)(=O)c2ccc([N+](=O)[O-])cc2)s1)c1ccccc1F`?
Pf growth 48h: 0.5%; Pf growth 96h: 9.7%; RE007 growth inh: -0.3%; SARS PLP yeast: 0.7%; NS1 function inh: -0.9%

How did O=C(COc1ccc(Cc2ccccc2)cc1)c1ccc(F)cc1 do in these assays?
Pf growth 48h: 1.9%; Pf growth 96h: 5.22µM*; RE007 growth inh: -13.4%; SARS PLP yeast: -7.2%; NS1 function inh: -0.6%

What do the screens show for `COc1ccc(NC(=O)CN(C)C(=O)/C=C/c2ccc(S(=O)(=O)N3CCCCCC3)cc2)cc1`?
Pf growth 48h: 11.7µM*; Pf growth 96h: -7.8%; RE007 growth inh: 13.4%

How did CC1CCN(S(=O)(=O)c2ccc(C(=O)Nc3nnc(C4CC4)o3)cc2)CC1 do in these assays?
Pf growth 48h: inconclusive; Pf growth 96h: inconclusive; RE007 growth inh: 1.3%; SARS PLP yeast: 13.2%; NS1 function inh: -95.9%

What do the screens show for `COCCn1nnnc1C(c1cc2ccc(C)cc2[nH]c1=O)N(Cc1ccco1)Cc1cccs1` (configuration not stated)?
Pf growth 96h: 74.7%; RE007 growth inh: 2.2%; SARS PLP yeast: 3.3%; NS1 function inh: 3.5%

Results for COc1cccc(CNC(=O)CSc2nc(=O)n(Cc3ccncc3)c3c2CCC3)c1 ?
Pf growth 48h: 10.4µM*; Pf growth 96h: inconclusive; RE007 growth inh: -7.9%

What do the screens show for `COc1ccc2nc(NC(=O)CN(c3ccc(C)cc3)S(=O)(=O)c3c(C)nn(C)c3C)sc2c1`?
Pf growth 48h: 11.7µM*; Pf growth 96h: 2.62µM*; RE007 growth inh: 3.2%; SARS PLP yeast: -10.3%; NS1 function inh: inconclusive

Results for CCCC(c1nnnn1Cc1ccccc1)N1CCN(c2ccccc2OC)CC1 (configuration not stated) ?
Pf growth 48h: -20.6%; Pf growth 96h: inconclusive; RE007 growth inh: -1.6%; SARS PLP yeast: -0.6%; NS1 function inh: -16.6%

What do the screens show for `Cc1ccc(OCc2cc(C(=O)NC3CCc4ccccc43)no2)cn1` (configuration not stated)?
Pf growth 48h: -2.9%; Pf growth 96h: inconclusive; RE007 growth inh: -7.1%; SARS PLP yeast: -4.2%; NS1 function inh: -20.8%

How did COc1ccc(S(=O)(=O)N2CCC(C(=O)Nc3ccc(S(=O)(=O)N4CCCC4)cc3)CC2)cc1OC do in these assays?
Pf growth 48h: inconclusive; Pf growth 96h: 4.65µM*; RE007 growth inh: 0.0%; SARS PLP yeast: -2.9%

How did COc1ccc(-c2nnc(SCC(=O)Nc3ccc(C)cc3)n2C)cc1 do in these assays?
Pf growth 48h: -11.6%; Pf growth 96h: 5.22µM*; RE007 growth inh: 9.6%; SARS PLP yeast: inconclusive; NS1 function inh: -5.9%
